Compound activity as filed in PubChem BioAssay.
Hits are enriched below; roughly 7.5% of the tested compounds scored in any of these assays.
NPC1 promoter act: activators of NPC1 promoter. Potency, µM (highest dose often 9.22 µM), for the others: at the top dose activation, usual class: activators. hit rate 2.4% among 320,000. Huh7 NPC1 promoter luciferase reporter, 24 h; note: % of control where 0% means no effect; nearly all actives have a fitted effect of over 60% in size
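NPC1 promoter–luciferase Huh7 cells; 24 h compound; luminescence.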
SMN2 splice enh: enhancers of SMN2 splice variant expression; HEK293 SMN2-luciferase splicing reporter, luminescence, 30-36 h; Potency, µM (titrated, usually from 46.1 µM), inactives show at the top dose activity change, positive = activation, most hits filed as activators; hit rate 2.8% among 210,000; note: % of control where 0% means no effect; nearly all actives have a fitted effect of over 55% in size
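HEK293 cells carry an SMN2 minigene-luciferase reporter in which exon 7 inclusion puts luciferase in frame. Cells were seeded at 2000 cells/well, attached for 10-12 hours, then exposed to compounds for 30-36 hours at 37C before ONE-Glo luminescence.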
Rab9 prom act: Rab9 promoter activation; Potency, µM (titrated, usually from 9.22 µM), without a hit: at the highest dose activation, negative = inhibition, usual class: activators; hit rate 2.8% among 320,000; Huh7 Rab9 promoter-luciferase reporter, luminescence, 24 h; AID 485297; note: % of control where 0% means no effect; nearly all actives have a fitted effect of over 60% in size
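Measured in stably transfected Huh7 cells bearing a Rab9 promoter–luciferase construct: 24 h compound treatment at 37 °C, followed by luminescence detection.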
ELG1 genotox: inducers of genotoxicity in HEK293T ELG1-luciferase cells. HEK293T ELG1-luciferase reporter, luminescence, 16 h. Potency, µM (doses to about 46 µM), for the others: at the top dose activity change, positive = activation, hits mostly activators. hit rate 1.3% among 330,000. AID 504466; note: % of control where 0% means no effect; nearly all actives have a fitted effect of over 60% in size
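Genotoxicity was scored as increased ELG1-luciferase reporter signal, measured by ONE-Glo luminescence (30 min, room temperature). Compound or vehicle exposure of the HEK293T reporter cells lasted 16 hr at 37°C.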
FLuc counter: inhibits or activates purified firefly luciferase, miR-21 counter-screen; P08659; purified FLuc, Km substrates, luminescence inhibition; Potency, µM (titrated, usually from 57.5 µM), without a hit: top-dose activity change, negative = inhibition, most hits filed as inhibitors; hit rate 6.9% among 360,000; AID 588342;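 note: plate controls were vehicle for no effect and reference inhibitor for full effect; nearly all actives have a fitted effect of over 55% in size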
Target sequence (P08659 whole entry, looked up): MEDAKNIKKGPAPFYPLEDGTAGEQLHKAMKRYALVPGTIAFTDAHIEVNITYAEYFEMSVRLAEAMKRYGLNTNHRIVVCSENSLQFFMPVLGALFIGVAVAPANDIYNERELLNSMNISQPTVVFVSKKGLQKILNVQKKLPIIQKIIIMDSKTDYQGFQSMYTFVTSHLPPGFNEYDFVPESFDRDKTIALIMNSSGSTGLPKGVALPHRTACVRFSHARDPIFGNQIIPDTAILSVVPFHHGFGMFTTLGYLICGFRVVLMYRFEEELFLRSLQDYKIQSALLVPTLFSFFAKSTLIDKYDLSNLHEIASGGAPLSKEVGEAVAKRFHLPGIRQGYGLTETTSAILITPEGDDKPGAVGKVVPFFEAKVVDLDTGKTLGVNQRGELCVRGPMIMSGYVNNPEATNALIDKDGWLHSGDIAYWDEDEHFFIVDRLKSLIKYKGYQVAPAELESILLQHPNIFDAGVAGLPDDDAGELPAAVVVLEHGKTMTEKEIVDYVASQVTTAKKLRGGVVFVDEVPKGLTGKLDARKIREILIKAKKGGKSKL
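Biochemical qHTS of compounds, final roughly 60 µM downward over six points, against 10 nM purified firefly luciferase using Km concentrations of substrates (10 uM D-luciferin, 10 uM ATP) in Tris acetate pH 7.5 buffer; luminescence output.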
An asterisk follows results filed as active; ? = inconclusive; . = no result shown; [ ] = another dose, or the depositor's remark. Calls come from the whole dose curve; as a rule, active = well fitted curve in the direction sought with a large enough effect; inconclusive = small, poorly fitted or top-dose-only effect, or another doubt; inactive = no such curve, though single readings can be large; an effect the other way counts as inactive or inconclusive. Potency is the fitted concentration of half-maximal effect.

SMILES	NPC1 promoter act	SMN2 splice enh	Rab9 prom act	ELG1 genotox	FLuc counter
CC1CN=C(NCc2ccccc2)S1 (stereo not given)	-1%	23%	1%	3%	-2%[2.3 µM]
CCCOC(=O)[C@@H]1[C@@H](C(=O)O)[C@H]2CC[C@@H]1O2	.	-6%[9.22 µM]	.	.	.
CN1/C(=C\C=C\C2=[N+](C)c3ccc4ccccc4c3C2(C)C)C(C)(C)c2ccccc21	-44%	-71%	-53%	-3%	13µM*
COc1ccc(-c2nc(NC(=O)Cn3c(=O)oc4ccccc43)sc2C)cc1	2%	-33%	2%	-9%	1%
O=c1oc2ccccc2n1CCCOc1ccccc1	29%	11µM*	?	18µM*	19µM*
O=C1NC(=S)N(C2CC2)C(=O)/C1=C/c1ccc2c(c1)CCN2CCCCl	0%	-21%	-1%	?	19µM*
CN1/C(=C\C=Nc2ccccc2)C(C)(C)c2ccccc21	1%	.	2%	0%	-2%
Cc1c(C(=O)Nc2ccccc2)cc(-c2ccccc2)n1CCCN1CCOCC1	-3%	.	-3%	-3%	-4%
CC(=O)N(C1=NCCCS1)c1ccccc1Cl	2%	-7%	3%	4%	-8%
CN1c2ccc([N+](=O)[O-])cc2CC2(C(=O)NC(=O)N(c3ccc(Br)cc3)C2=O)C1c1ccccc1 (stereo not given)	-6%	-22%	-7%	-12%	2%
Cc1sc2c(c1C)C(c1ccc(C(C)(C)C)cc1)=NCC(=O)N2CC(=O)Nc1nccs1	-3%	-28%	-1%	-9%	-2%
COc1ccccc1OCCCn1cc(C(=O)c2ccco2)c2ccccc21	?	-52%	29%	-18%	17µM*
CNc1ccc2nc3ccccc3[n+](C)c2c1	-43%	.	-22%[1.84 µM]	-6%	17µM*
O=c1[nH]c(O)c(N=Nc2ccc(SC(F)F)cc2)c(=O)[nH]1	23%	.	?	14%	2.4µM*
Cc1ccc(N2C(=O)NC(=O)/C(=C\c3cc(C)n(-c4ccc(C(=O)O)cc4)c3C)C2=O)cc1	3%	.	-5%	-1%	-4%
C/C(=N\NC(=O)c1ccccc1O)c1c(O)n(C2CCCCC2)c(=O)[nH]c1=O	2%	.	-1%	5%	27µM*
N#CC(c1cccnc1)N1CCOCC1 (stereo not given)	-3%	.	2%	-1%	0%
CC(C)=CCc1c(O)cc2c(c1O)C(=O)CC(c1ccc(O)cc1)O2 (stereo not given)	20%	.	3%	6%	?
CCn1ccnc1CN1CCCC(C(=O)c2ccc(OC)cc2OC)C1 (stereo not given)	-4%	.	-2%	-9%	0%
O=C(/C=C/c1c[nH]c2ccccc12)c1c(O)n(CCc2ccccc2)c(=O)[nH]c1=O	-1%	.	-3%	0%	13µM*
O=C(N/N=C/c1c(O)n(C2CC2)c(=S)[nH]c1=O)c1ccccc1O	?	?	?	11%	15µM*
COc1ccc(CC(=O)N2C[C@H]3C[C@@H](C2)c2cccc(=O)n2C3)cc1	1%	.	-6%	-4%	-1%
CN(C)c1ccc(/C=C/C=C2/C(=O)NC(=O)N(c3ccccc3)C2=O)cc1	1%	.	-3%	-5%	4.3µM*
O=c1oc2ccccc2c(O)c1C(c1ccc([N+](=O)[O-])cc1)c1c(O)c2ccccc2oc1=O	-4%	-10%	2%	-10%	19µM*
Cc1ccc(/C=C2\C(=O)NC(=S)N(c3cccc(F)c3)C2=O)o1	-3%	.	-1%	0%	17µM*
SMILES	NPC1 promoter act	SMN2 splice enh	Rab9 prom act	ELG1 genotox	FLuc counter
CCOc1ccc(OC(=O)c2ccc3c(=O)n4c(nc3c2)CCC4)cc1	-1%	.	-3%	-4%	12µM*
CC(C)(C)n1cccc1/C=C1\C(=O)NC(=O)N(c2ccccc2)C1=O	2%	-22%	-2%	1%	24µM*
O=C(CN1CCCC1)Nc1ccc(NC(=O)Nc2ccccc2)cc1	?	.	?	16%	19µM*
C[C@H]1COC2=C1C(=O)C(=O)c1c2ccc2c1CCCC2(C)C	-2%	.	14%	13%	21µM*
Cc1ccc2nc3c(cc2c1)CC1(C(=O)N(C)C(=O)N(C)C1=O)C1CCCCN31 (stereo not given)	?	?	27%	?	5.4µM*
C=CCn1c(O)c(/C=N/NC(=O)c2ccncc2)c(=O)[nH]c1=O	2%	.	-5%	0%	-1%
O=C(Nc1ccon1)c1cccn(Cc2ccccc2)c1=O	.	.	.	.	-2%
O=c1[nH]c(O)c(/C=C2/C=CC(c3cc(Cl)ccc3Cl)=N2)c(=O)[nH]1	-5%	.	-9%	15%	6.7µM*
O=C1NC(=O)N(Cc2ccccc2)C(=O)/C1=C/c1cnc(-c2ccccc2)nc1	-1%	-10%	-3%	24%	?
O=C(O)CCC(=O)NCCC1=c2ccccc2=N/C1=C\c1c(O)n(Cc2ccc(F)cc2)c(=S)[nH]c1=O	-5%	.	-4%	5%	11µM*
C/C(=N\NC(=O)c1ccccc1Cl)c1c(O)n(C2CCCCC2)c(=O)[nH]c1=O	1%	.	-1%	0%	-2%
CN(C)c1ccc(CCN2CCOCC2)cc1	3%	.	1%	?	17µM*
CCN(CCO)c1ccc(N=Cc2c(O)n(C)c(=S)[nH]c2=O)cc1	?	.	?	13%	1.7µM*
COc1ccc(C(c2c(O)c3ccccc3oc2=O)c2c(C)n(C)n(-c3ccccc3)c2=O)cc1 (stereo not given)	1%	7%	0%	-1%	2%
O=C(NCC(c1cccnc1)N1CCOCC1)Oc1ccccc1 (stereo not given)	20%	14µM*	?	?	15µM*
CCOC(=O)c1cc2c(cn1)[nH]c1ccccc12	?	?	19%	17%	15µM*
Clc1cccc(/C=N\Nc2nccs2)c1	?	25%	?	21µM*	13µM*
O=C(CCn1c(=O)oc2ccccc21)N1CCC2(CC1)OCCO2	9%	5%	3%	-1%	-9%
Oc1cccc(/C=N/NP(=S)(c2ccccc2)c2ccccc2)c1	1%	-14%	-3%	3%	24µM*
Cc1ccc(-n2sc3ccccc3c2=O)cc1	?	?	?	?	4.8µM*
Cc1cccn2c(=O)c3c(nc12)N1CCCCCC1C1(C3)C(=O)N(C)C(=O)N(C)C1=O (stereo not given)	-2%	.	-6%	2%	-1%
O=C(Nc1ccc2c(c1)OCCO2)c1cccn(Cc2cccc(F)c2)c1=O	.	.	.	.	21µM*
O=C(C(=O)N1CCOCC1)c1cn(Cc2ccccc2F)c2ccccc12	-2%	.	8%	-9%	5%
CN(C(=O)Oc1ccc(Cl)c2cccnc12)c1ccccc1	-2%	-16%	-1%	-3%	-8%
O=C(Nc1ccncc1)c1cccn(Cc2ccccc2)c1=O	-27%	-75%	-29%	1%	-14%
